Among all 140,000 compounds or so, about 550 (0.39%) were called active. The list comes from a sample in which actives are over-represented; it also holds similar structures and randomly drawn compounds. Unmarked numbers belong to inactive results. Rule as the data show it: active = inhibition above about 27%; inactive = the rest.
Target: Galanin receptor type 2 (Homo sapiens) (UniProt O43603)
Test: GALR2 antagonists in receptor-expressing cells, primary screen (AID 828);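 also: cells stimulated with galanin 1-16 at roughly its EC80; 0% = agonist challenge control and 100% = basal control without agonist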
Conditions: antagonist mode, at 4 µM, stronger effect = higher value

Galanin receptor type 2 (Homo sapiens), sequence (O43603 whole entry, looked up): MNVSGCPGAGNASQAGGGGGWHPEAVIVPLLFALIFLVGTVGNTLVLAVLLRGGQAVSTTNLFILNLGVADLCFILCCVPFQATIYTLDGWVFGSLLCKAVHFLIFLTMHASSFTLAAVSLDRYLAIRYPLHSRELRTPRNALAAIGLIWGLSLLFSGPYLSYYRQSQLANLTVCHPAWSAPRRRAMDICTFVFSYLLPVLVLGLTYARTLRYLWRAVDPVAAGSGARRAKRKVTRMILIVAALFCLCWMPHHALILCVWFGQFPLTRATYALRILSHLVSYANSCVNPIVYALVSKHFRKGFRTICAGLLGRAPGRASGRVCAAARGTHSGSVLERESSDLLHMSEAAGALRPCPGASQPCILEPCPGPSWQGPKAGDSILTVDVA

Row | Structure (SMILES) | inhibition
1 | COC(=O)C(NC(=O)c1ccc(OC)cc1)(Nc1ncc(S(=O)(=O)c2ccc([N+](=O)[O-])cc2)s1)C(F)(F)F (stereo not drawn) | -4.68%
2 | CSc1ccccc1-c1nnc(-c2ccc(Cl)cc2)o1 | 14.1%
3 | CC(C)(C)NC(=O)COC(=O)c1cc(Br)ccc1Cl | -2.97%
4 | CN(C)S(=O)(=O)c1cccc(NC(=O)COC(=O)C2(c3ccccc3F)CCCC2)c1 | 31.7% (active)
5 | Cc1ccc(-n2c(C)cc(C(=O)CSc3nnc4ccccn34)c2C)cc1 | 3.5%
6 | CCCc1cc(=O)oc2c(C)c(O)c(CN3CCCCC3)cc12 | -0.41%
7 | Cc1cccc(C(=O)NCC(=O)OCC(=O)N2CC3(C)CC2CC(C)(C)C3)c1 (stereo not drawn) | 1.61%
8 | COc1ccc(C)cc1S(=O)(=O)N(CC(=O)Nc1cccc([N+](=O)[O-])c1)c1ccc(C)cc1 | -2.05%
9 | C/C(CC1CC(C)(C)OC1=O)=N/Nc1nc(-c2ccccc2)cs1 (stereo not drawn) | 7.6%
10 | Cc1ccc(C(=O)NC(=S)Nc2ccc3[nH]c(=O)[nH]c3c2)cc1C | -6.84%
11 | Cc1ccc(OCC(=O)OC(C)CN(C)Cc2ccccc2)cc1 (stereo not drawn) | -4.66%
12 | CSc1ccc(/C=N/NC(=O)c2cccc(Cl)c2)cc1 | 9.93%
13 | COc1ccc(/C=C/C(=O)Nc2ccc3c(c2)OCCO3)cc1OC | 12.7%
14 | CCOc1ccc(NC(=O)Nc2cc(C)ccc2OC)cc1 | 1.77%
15 | O=C(Cc1ccccc1)NNC1CC(=O)N(c2ccc(Br)cc2)C1=O (stereo not drawn) | -17.6%
16 | Cc1cc(C)cc(NS(=O)(=O)c2ccc(Oc3ncc(C(F)(F)F)cc3Cl)cc2)c1 | -0.6%
17 | Cc1cc(C(=O)COc2ccccc2[N+](=O)[O-])c(C)n1-c1cccc(S(=O)(=O)N2CCOCC2)c1 | -3.23%
18 | COc1ccc(-c2nn(C)c(=O)c3ccccc23)cc1NC(=O)COc1ccccc1 | 2.22%
19 | COC(=O)[C@H]1Cc2cnoc2C[C@]1(C)C(=O)O | 13.5%
20 | Cc1ccc(NC(=O)Cn2nc(C)c3ccccc3c2=O)c(C)c1 | 8.82%

Row | Structure (SMILES) | inhibition
21 | COc1ccc(C(=O)Nc2sc(C)c(C)c2CN2CCOCC2)cc1 | 3.47%
22 | Cc1cc(C(=O)COC(=O)CNC(=O)c2ccc(F)cc2)c(C)n1Cc1ccco1 | 3.46%
23 | Nc1nc(CC(=O)CSc2ccc(Cl)cc2)nc(Nc2ccc(F)cc2)n1 | 5.35%
24 | CCOC(=O)c1cc2c(=O)n3ccccc3nc2n(CC(C)C)c1=NC(=O)c1c(-c2c(F)cccc2Cl)noc1C | -2.98%
25 | O=C(Nc1ccccc1)c1nnsc1S(=O)(=O)c1ccc(Cl)cc1 | 42.4% (active)
26 | CC(C)(C)N(Cc1ccccc1)C(=O)COC(=O)CCc1c[nH]c2ccccc12 | 1.11%
27 | Cc1ccc(-c2nc(-c3cccnc3)sc2CC(=O)Nc2ccc(C)c(Cl)c2)cc1 | 8.6%
28 | COc1cccc(NC(=O)Cc2ccc(C)cc2)c1 | 4.68%
29 | Clc1ccccc1SCc1nc2ccccc2[nH]1 | 7.26%
30 | CCN1CN(Cc2ccccc2)CNC1=S | 3.98%
31 | O=C(Cc1cccs1)Nc1cccc(-c2nc3ccccc3[nH]2)c1 | 12.3%
32 | CC(=O)Nc1cc(C(=O)O)ccc1S(=O)(=O)c1ccc(Cl)cc1 | 4.42%
33 | CC(c1cccnc1)N(CCN(C)C)C(=O)Nc1ccc(Cl)c(Cl)c1 (stereo not drawn) | 29.6% (active)
34 | COc1cc2c(cc1OC)C(=O)NCC(C)(C)O2 | 1.34%
35 | COc1ccc(NC(=O)/C(Cl)=C(/Cl)S(=O)Cc2ccc(C)cc2)cn1 (stereo not drawn) | 105% (active)
36 | COc1ccc(/C=N/OCC(=O)N(Cc2ccccc2)c2ccccc2C(=O)O)cc1 | 2.54%
37 | CCn1c(=O)cc(SCC(=O)NCCC2=CCCCC2)c2ccccc21 | -16%
38 | Cn1c(-c2ccco2)nc2cc3ccccc3cc21 | 29.7% (active)
39 | COc1ccc(NS(=O)(=O)c2ccc(NC(=S)NC(=O)/C=C/c3ccc(C)cc3)cc2)nn1 | 7.84%
40 | O=C(COc1cccc(F)c1)Oc1ccc(C(=O)c2ccccc2)cc1 | 5.19%

Row | Structure (SMILES) | inhibition
41 | COc1ccc(Cl)cc1NC(=O)[C@@H]1CCCN1C(=O)c1cccs1 | -3.13%
42 | COc1ccc(/C=C(\C#N)C(=O)NCCCn2ccnc2)cc1 | 8.04%
43 | C=CCNC(=O)COC(=O)c1ccccc1C(=O)N(C)C1CCCCC1 | -14.8%
44 | CC(=O)Nc1ccc(S(=O)(=O)NC(C)C(=O)OCC(=O)NC2CCCC2)cc1 (stereo not drawn) | 11.3%
45 | CCCCc1ccc(NC(=S)N2CCCC(CO)C2)cc1 (stereo not drawn) | -8.34%
46 | COC(=O)c1cc(NC(=O)Cc2ccccc2[N+](=O)[O-])ccc1Cl | 16.4%
47 | O=C(N/N=C/c1ccccn1)C12CC3CC(CC(C3)C1)C2 | -0.89%
48 | COc1ccc(Nc2nc(NCc3ccco3)nc(N/N=C/c3ccccc3Cl)n2)cc1 | -5.3%
49 | O=C1C2C3C=CC(C4CC34)C2C(=O)N1c1nccs1 (stereo not drawn) | -7.75%
50 | COc1cc2c(cc1O)[C@H](Cc1ccc(Oc3cc(C[C@@H]4NCCc5cc(OC)c(O)cc54)ccc3O)cc1)NCC2 | 1.51%
51 | O=c1c2c(ncn1Cc1ccccc1)nc1n2CCC1 | 11.2%
52 | c1ccc(-c2[nH]ncc2-c2nc3ccccc3[nH]2)cc1 | 0.69%
53 | O=C(NCCOCc1ccc(Cl)cc1)c1ncn[nH]1 | 6.29%
54 | COc1ccc(/C=C2/C(=O)OCc3cc(OC)c(OC)cc32)c(OC)c1 | 2.64%
55 | COc1ccc(/C=C/C(=O)Nc2ccc(C34CC5CC(CC(O)(C5)C3)C4)cc2)cc1OC | 27.3% (active)
56 | CSCCC(Nc1ccc(S(=O)(=O)N2CCOCC2)cc1[N+](=O)[O-])C(=O)OCC(=O)N(C(C)C)C(C)C (stereo not drawn) | 0.86%
57 | O=C(CCc1[nH]c2ccccc2c1Sc1ccccc1)N(CCO)CCO | -2.04%
58 | COc1ccccc1C(=O)N1CC2(C)CC1CC(C)(C)C2 (stereo not drawn) | 1.39%

Reference: PubChem BioAssay AID828 (The Scripps Research Institute Molecular Screening Center, 2007)
